Data taken from PubChem BioAssay (EPA / NIEHS).
Values joined by “and” are separate entries in the source; they are usually repeats but may differ in a detail not shown here. Equal entries are not always repeated. Inconclusive results are not listed. A structure can be active in one record and inactive in another. Active and inactive are the calls of the source. How the source made its calls, unless noted: active means hit-call score of the fitted dose curve at least 0.9, where 1 is the maximum; inactive means score below 0.9.

Tests used:
[1] = target: Transcription factor Sp1 (Homo sapiens) (UniProt P08047); experiment: ATG_Sp1_CIS: Attagene CIS-FACTORIAL HepG2 Assay for human Specificity Protein 1 (Sp1) (AID 2282961); details: HepG2 Sp1 cis-reporter transcription, actives raise or lower the signal
Procedure, shortened: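 Transient MRTU-transfected HepG2, 24 h compound exposure. Total RNA → oligo(dT) RT → PCR of reporter → 6-FAM primer extension → HpaI digest → CE. Endpoint fitted both directions vs DMSO.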

[2] = ATG_SREBP_CIS: Attagene CIS-FACTORIAL HepG2 Assay for human Sterol Regulatory Element Binding (SREBP) (AID 2282962); details: HepG2 Attagene cis-factorial SREBP reporter, mRNA; actives raise or lower the signal
Procedure, shortened: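 HepG2 cells transiently transfected with multiplexed cis-element reporter units report endogenous transcription factor activity. After 24 h of chemical exposure, reporter mRNA was quantified by RT-PCR, 6-FAM labelling, HpaI digestion and capillary electrophoresis; bidirectional fits used DMSO as baseline.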

[3] = target: Signal transducer and activator of transcription 3 (Homo sapiens) (UniProt P40763); experiment: ATG_STAT3_CIS: Attagene CIS-FACTORIAL HepG2 Assay for human Signal Transducer and Activator of Transcription 3 (STAT3) (AID 2282963); details: HepG2, Attagene cis-factorial STAT3 reporter transcription; actives raise or lower the signal
Procedure, shortened: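 Transcript-level reporter assay. HepG2 transient MRTU transfection, 24 h exposure, fluorescence detection after RT-PCR and CE; DMSO baseline.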

[4] = ATG_TA_CIS: Attagene CIS-FACTORIAL HepG2 Assay for human TA Basal Promoter (AID 2282964); details: HepG2 Attagene CIS-factorial TA basal promoter reporter; actives raise or lower the signal
Procedure, shortened: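 Cis-factorial format in HepG2: reporters report endogenous factors, not chimeric Gal4 fusions. After 24 h treatment, reporter transcripts were measured by RT-PCR-capillary electrophoresis fluorescence, analysed bidirectionally versus DMSO.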

[5] = ATG_TCF_b_cat_CIS: Attagene CIS-FACTORIAL HepG2 Assay for human T-Cell-Factor with beta-catenin (TCF/b-cat) (AID 2282965); details: HepG2 TCF/beta-catenin cis-reporter transcription, actives raise or lower the signal
Procedure, shortened: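 HepG2 cells transiently transfected with multiple cis-promoter-regulated reporter transcription units, so endogenous transcription factor activity is measured. Reporter mRNA read 24 hours after dosing by RT-PCR, fluorescent labelling and capillary electrophoresis; bidirectional fitting against DMSO.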

[6] = ATG_TAL_CIS: Attagene CIS-FACTORIAL HepG2 Assay for human TAL Basal Promoter (AID 2282966); details: HepG2 Attagene cis-factorial TAL promoter reporter; actives raise or lower the signal;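 further: background control endpoint measuring basal TAL promoter reporter mRNA not a specific factor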
Procedure, shortened: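 HepG2 cells were transiently transfected with promoter-driven multiplexed reporter units and dosed for 24 h. Reporter mRNA was measured by RT-PCR with capillary electrophoresis fluorescence; bidirectional fits used DMSO as baseline, serving as a background control.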

[7] = ATG_TGFb_CIS: Attagene CIS-FACTORIAL HepG2 Assay for human Transforming Growth Factor (TGF) (AID 2282967); details: HepG2 Attagene CIS TGFb reporter, mRNA transcription; actives raise or lower the signal
Procedure, shortened: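 Multiplexed cis-reporter HepG2 system, 24 h treatment; mRNA induction read by fluorescence after RT-PCR and CE; DMSO negative control, bidirectional curve fitting.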

[8] = ATG_VDRE_CIS: Attagene CIS-FACTORIAL HepG2 Assay for human Vitamin D Receptor Element (VDRE) (AID 2282968); details: HepG2 VDRE cis-reporter transcription, actives raise or lower the signal
Procedure, shortened: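 RT-PCR/CE readout of reporter mRNA; HepG2, transient transfection, 24 h dosing; DMSO baseline; bidirectional analysis.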

[9] = target: Nuclear receptor subfamily 1 group I member 3 (Homo sapiens) (UniProt Q14994); experiment: ATG_CAR_TRANS: Attagene TRANS-FACTORIAL HepG2 Assay for human Constitutive Androstane Receptor (CAR) (AID 2282969; active means hit-call score of the fitted dose curve at least 0.9, where 1 is the maximum;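 further: activators raise reporter mRNA above DMSO so AC50 marks induction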); details: HepG2 Attagene TRANS-FACTORIAL CAR reporter
Procedure, shortened: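 HepG2 cells transiently transfected with multiplexed GAL4-UAS reporter units expressing chimeric NR-Gal4 proteins; compound exposure 24 h. Reporter mRNA measured by RT-PCR, 6-FAM labelling, HpaI digestion and capillary electrophoresis; gain-of-signal fitted against DMSO baseline.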

[10] = target: Estrogen receptor (Homo sapiens) (UniProt P03372); experiment: ATG_ERa_TRANS: Attagene TRANS-FACTORIAL HepG2 Assay for human Estrogen Receptor alpha (ERa) (AID 2282970; active means hit-call score of the fitted dose curve at least 0.9, where 1 is the maximum); details: HepG2 Attagene TRANS ERa GAL4 reporter, mRNA
Procedure, shortened: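 HepG2 cells transiently transfected with multiplexed GAL4-UAS reporter units; ERa activity read via exogenous chimeric NR-Gal4 protein. After 24 hour compound exposure, reporter mRNA measured by RT-PCR with 6-FAM labelling and capillary electrophoresis; gain-of-signal fitted relative to DMSO.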

Measured: AC50

Chain of Nuclear receptor subfamily 1 group I member 3 (Homo sapiens) (Q14994 whole entry, looked up, the tested form may be a part): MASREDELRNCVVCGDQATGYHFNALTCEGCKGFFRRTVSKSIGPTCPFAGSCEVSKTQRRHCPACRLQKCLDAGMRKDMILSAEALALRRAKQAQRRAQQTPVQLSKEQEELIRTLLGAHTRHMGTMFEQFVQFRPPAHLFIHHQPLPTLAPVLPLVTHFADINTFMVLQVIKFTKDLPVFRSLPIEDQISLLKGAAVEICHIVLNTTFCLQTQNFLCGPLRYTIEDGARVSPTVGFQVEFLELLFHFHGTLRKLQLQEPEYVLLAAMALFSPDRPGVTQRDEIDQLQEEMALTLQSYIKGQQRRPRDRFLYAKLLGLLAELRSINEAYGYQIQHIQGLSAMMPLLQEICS
Chain of Signal transducer and activator of transcription 3 (Homo sapiens) (P40763 whole entry, looked up): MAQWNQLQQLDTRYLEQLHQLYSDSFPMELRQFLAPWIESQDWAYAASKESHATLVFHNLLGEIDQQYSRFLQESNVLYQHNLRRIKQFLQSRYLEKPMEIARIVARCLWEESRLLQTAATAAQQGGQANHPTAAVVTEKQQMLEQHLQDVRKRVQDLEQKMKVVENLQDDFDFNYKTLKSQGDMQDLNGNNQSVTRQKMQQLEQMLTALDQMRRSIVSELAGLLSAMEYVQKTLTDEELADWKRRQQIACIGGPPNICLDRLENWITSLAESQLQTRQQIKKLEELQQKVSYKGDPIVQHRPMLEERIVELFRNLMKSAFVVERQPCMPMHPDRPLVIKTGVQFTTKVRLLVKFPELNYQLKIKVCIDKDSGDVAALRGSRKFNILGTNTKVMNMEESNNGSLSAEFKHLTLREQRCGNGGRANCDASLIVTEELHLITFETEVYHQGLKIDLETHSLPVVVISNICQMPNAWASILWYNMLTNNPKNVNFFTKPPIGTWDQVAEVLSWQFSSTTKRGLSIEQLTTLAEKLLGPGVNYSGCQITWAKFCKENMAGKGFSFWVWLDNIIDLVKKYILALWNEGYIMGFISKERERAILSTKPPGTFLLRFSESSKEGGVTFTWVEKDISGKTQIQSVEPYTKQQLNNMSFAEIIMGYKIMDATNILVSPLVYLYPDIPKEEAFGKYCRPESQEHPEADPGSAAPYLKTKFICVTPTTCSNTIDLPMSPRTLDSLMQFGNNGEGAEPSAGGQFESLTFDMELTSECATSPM
Chain of Transcription factor Sp1 (Homo sapiens) (P08047 whole entry, looked up): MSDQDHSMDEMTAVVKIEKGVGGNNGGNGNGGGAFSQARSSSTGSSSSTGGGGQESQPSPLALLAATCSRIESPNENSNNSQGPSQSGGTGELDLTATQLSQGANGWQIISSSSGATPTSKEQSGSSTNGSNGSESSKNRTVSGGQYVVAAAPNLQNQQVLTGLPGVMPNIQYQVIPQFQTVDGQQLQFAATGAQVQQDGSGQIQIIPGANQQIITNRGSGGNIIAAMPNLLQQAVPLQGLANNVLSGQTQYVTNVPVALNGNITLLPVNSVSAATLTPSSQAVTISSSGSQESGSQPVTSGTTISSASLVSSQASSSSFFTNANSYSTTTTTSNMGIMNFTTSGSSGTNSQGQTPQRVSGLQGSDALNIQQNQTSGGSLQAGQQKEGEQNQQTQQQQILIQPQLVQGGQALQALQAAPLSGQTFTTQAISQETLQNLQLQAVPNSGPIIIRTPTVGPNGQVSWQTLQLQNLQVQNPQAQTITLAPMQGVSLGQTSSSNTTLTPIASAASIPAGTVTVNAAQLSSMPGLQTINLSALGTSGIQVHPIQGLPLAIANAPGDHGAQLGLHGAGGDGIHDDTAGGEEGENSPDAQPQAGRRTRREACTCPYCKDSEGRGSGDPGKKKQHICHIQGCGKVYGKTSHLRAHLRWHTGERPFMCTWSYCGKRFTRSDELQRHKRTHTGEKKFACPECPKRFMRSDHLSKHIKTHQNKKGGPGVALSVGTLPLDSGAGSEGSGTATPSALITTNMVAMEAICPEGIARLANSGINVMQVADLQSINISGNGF
Chain of Estrogen receptor (Homo sapiens) (P03372 whole entry, looked up, the tested form may be a part): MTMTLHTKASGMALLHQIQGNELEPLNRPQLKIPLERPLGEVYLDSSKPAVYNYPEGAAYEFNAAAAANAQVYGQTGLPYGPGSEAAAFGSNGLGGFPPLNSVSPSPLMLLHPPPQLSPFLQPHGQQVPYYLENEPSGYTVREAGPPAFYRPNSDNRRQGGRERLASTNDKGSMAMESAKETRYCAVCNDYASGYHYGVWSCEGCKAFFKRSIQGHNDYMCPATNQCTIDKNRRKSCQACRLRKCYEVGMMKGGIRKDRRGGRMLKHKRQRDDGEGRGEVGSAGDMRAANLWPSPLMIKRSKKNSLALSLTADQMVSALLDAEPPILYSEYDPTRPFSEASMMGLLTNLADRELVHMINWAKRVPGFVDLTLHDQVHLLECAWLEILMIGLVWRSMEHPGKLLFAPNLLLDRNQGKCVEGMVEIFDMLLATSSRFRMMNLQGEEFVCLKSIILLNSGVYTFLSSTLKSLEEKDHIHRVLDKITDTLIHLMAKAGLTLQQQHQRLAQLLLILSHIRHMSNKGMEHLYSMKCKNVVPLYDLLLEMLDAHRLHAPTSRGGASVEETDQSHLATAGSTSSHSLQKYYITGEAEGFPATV

CC1CN1P(=O)(N1CC1C)N1CC1C (stereo not drawn)
not listed: [10]
inactive: all other assays above

CCNc1nc(NC(C)(C)C)nc(SC)n1
active: [8] 31.8 µM
not listed: [9]
inactive: all other assays above

COP(=S)(OC)Oc1c(Cl)cc(C)cc1Cl
active: [8] 7.7 µM | [10] 3.3 µM
inactive: all other assays above

COc1cc(-c2ccc(N)c(OC)c2)ccc1N
inactive: [1] | [3] | [4] | [5] | [6] | [7] | [9]
active: [1] 19.8 µM | [2] 7.03 µM and 39.9 µM

C[C@]12CCC(=O)C[C@@H]1CC[C@@H]1[C@@H]2CC[C@]2(C)[C@@H](O)CC[C@@H]12
active: [2] 26 µM and 23 µM | [5] 24.6 µM and 23.6 µM | [8] 33 µM and 17.9 µM and 23.4 µM
inactive: [1] | [2] | [3] | [4] | [5] | [8]

C[C@]12CC[C@H](O)CC1=CC[C@@H]1[C@@H]2CC[C@]2(C)C(=O)CC[C@@H]12
not listed: [8] | [9] | [10]
inactive: all other assays above

COc1cc(OC)nc(NC(=O)NS(=O)(=O)c2ncccc2C(=O)N(C)C)n1
active: [10] 77.8 µM
inactive: all other assays above

O=c1[nH]c(=O)[nH]c(=O)[nH]1
not listed: [10]
inactive: all other assays above

CCC[CH2][Sn]([Cl])([Cl])[Cl]
inactive: [1] | [2] | [3] | [4] | [5] | [6]

Nc1ncc([N+](=O)[O-])s1
not listed: [9]
inactive: all other assays above

Oc1cccc2cccnc12
not listed: [8] | [9] | [10]
inactive: all other assays above

CCC(=O)c1ccccc1
inactive: all assays above

CC12CC1(C)C(=O)N(c1cc(Cl)cc(Cl)c1)C2=O (stereo not drawn)
inactive: [1] | [2] | [3] | [4] | [5] | [6] | [7] | [8] | [9]
active: [8] 8.04 µM

CC(C)(C)CC(C)(C)c1ccc(O)cc1
active: [2] 14.1 µM
inactive: [1] | [2] | [3] | [4] | [6]

COc1ccc(C=O)cc1
inactive: all assays above

COC(=O)c1sccc1S(=O)(=O)NC(=O)Nc1nc(C)nc(OC)n1
inactive: all assays above

O=[N+]([O-])c1ccc(O)c([N+](=O)[O-])c1
not listed: [8] | [9] | [10]
inactive: all other assays above

CCOC(=O)/C=C(C)/C=C/C[C@@H](C)CCCC(C)C
active: [2] 124 µM | [3] 176 µM | [7] 47.4 µM
inactive: [1] | [4] | [5] | [6]

Cc1cc(Cl)ccc1O[C@H](C)C(=O)O
inactive: [1] | [2] | [4] | [5] | [6]
active: [3] 100 µM

CC(C)(c1ccc(OCC2CO2)cc1)c1ccc(OCC2CO2)cc1 (stereo not drawn)
inactive: [1] | [3] | [7]
active: [2] 15.1 µM | [4] 33.4 µM | [5] 49.7 µM | [6] 23.2 µM | [8] 24.9 µM

COP(=S)(OC)Oc1ccc(Sc2ccc(OP(=S)(OC)OC)cc2)cc1
active: [6] 57.7 µM | [7] 61.7 µM | [8] 9.75 µM
inactive: all other assays above

Cl/C=C\C[N+]12CN3CN(CN(C3)C1)C2
active: [5] 26 µM
not listed: [8] | [9] | [10]
inactive: all other assays above

COC[C@H](C)N(C(=O)CCl)c1c(C)csc1C
active: [8] 47.3 µM
not listed: [9]
inactive: all other assays above

ClC1=C(Cl)[C@]2(Cl)[C@H]3[C@H]([C@H]4C=C[C@H]3C4)[C@@]1(Cl)C2(Cl)Cl
active: [10] 8.38 µM
inactive: all other assays above

CCOC(=O)CP(=O)(OCC)OCC
not listed: [8] | [9] | [10]
inactive: all other assays above

CCOC(=O)Nc1cccc(OC(=O)Nc2ccccc2)c1
not listed: [10]
inactive: all other assays above

O=C(CCl)CCl
active: [1] 33.4 µM | [2] 46 µM | [5] 23.4 µM | [8] 45.4 µM
not listed: [9]
inactive: all other assays above

O=C(O)Cc1ccccc1
inactive: all assays above

Cc1ccccc1N
inactive: [1] | [2] | [3] | [4] | [5] | [6]

CCOP(=S)(OCC)Oc1ccc(S(C)=O)cc1 (stereo not drawn)
active: [8] 31.2 µM
inactive: all other assays above

CC(=O)c1cc(C(C)(C)C)cc2c1CCC2(C)C
active: [1] 69.3 µM | [2] 54.4 µM | [8] 25.6 µM
not listed: [9]
inactive: all other assays above

ClC1=C(Cl)[C@]2(Cl)[C@@H]3[C@@H](Cl)[C@@H](Cl)C[C@@H]3[C@@]1(Cl)C2(Cl)Cl
inactive: all assays above

CCC(C)c1cccc(C(C)CC)c1O (stereo not drawn)
active: [10] 24.4 µM
not listed: [9]
inactive: all other assays above

CC(=[OH+])/C=C(/C)[O-].CC(=[OH+])/C=C(/C)[O-].CC(=[OH+])/C=C(/C)[O-].[Fe]
not listed: [9]
inactive: all other assays above

O=C1C2(Cl)C3(Cl)C4(Cl)C(Cl)(Cl)C5(Cl)C3(Cl)C1(Cl)C5(Cl)C24Cl (stereo not drawn)
inactive: [1] | [2] | [4] | [5] | [6] | [7] | [8]
active: [1] 5.85 µM | [5] 17.7 µM | [6] 20.3 µM | [8] 13.1 µM

CC(C)OC(=O)Nc1ccccc1
not listed: [9] | [10]
inactive: all other assays above

ClCc1ccccn1
inactive: all assays above

O=C(O)C(F)(F)C(F)(F)C(F)(F)C(F)(F)C(F)(F)C(F)(F)C(F)(F)C(F)(F)C(F)(F)C(F)(F)F
inactive: [1] | [2] | [3] | [4] | [6] | [9]
active: [5] 31.9 µM and 13.1 µM | [6] 95.5 µM | [8] 25.7 µM and 16.8 µM

CC(=O)C(Cl)C(=O)N(C)C (stereo not drawn)
not listed: [7] | [8]
inactive: all other assays above

O=[N+]([O-])c1c(Cl)c(Cl)cc(Cl)c1Cl
not listed: [7] | [8] | [9]
inactive: all other assays above

O=C(O)C(F)(F)C(F)(F)C(F)(F)C(F)(F)C(F)(F)C(F)(F)F
not listed: [6] | [9] | [10]
inactive: all other assays above

CCCCCCCCc1ccc(O)cc1
not listed: [8] | [10]
inactive: all other assays above

O=C(Cc1ccccc1)c1ccccc1
active: [10] 22.7 µM
not listed: [8]
inactive: all other assays above

CCC1(c2ccc(N)cc2)CCC(=O)NC1=O (stereo not drawn)
not listed: [8] | [9]
inactive: all other assays above

COP(=S)(OC)Oc1cc(Cl)c(Cl)cc1Cl
active: [7] 79.6 µM | [10] 36.3 µM
not listed: [8]
inactive: all other assays above

CNC
not listed: [7] | [9]
inactive: all other assays above

OCc1ccco1
not listed: [7]
inactive: all other assays above

Nc1cccc(Cl)c1
active: [7] 0.739 µM
not listed: [8]
inactive: all other assays above

CCSC(C)CC1CC(=O)C(C(CC)=NOC/C=C/Cl)=C(O)C1 (stereo not drawn)
not listed: [8] | [9]
inactive: all other assays above

CCN(CC)C(=O)Cl
active: [7] 0.104 µM | [10] 15.9 µM
not listed: [8]
inactive: all other assays above

COP(=S)(OC)Oc1ccc(S(=O)(=O)N(C)C)cc1
active: [8] 38.8 µM
not listed: [9]
inactive: all other assays above
